Test [1] is described as follows: Quantitative High-Throughput drug screen in 47 multiple myeloma cell lines against the NCATS MIPE library collection: KHM11_PLB cell viability assay (AID 1918962). Also: nearly all actives have a fitted effect of over 35% in size. Also: potency is read from the fitted curve at half-maximal effect. In outline:
(§1)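 CellTiter-Glo luminescence (ATP) after 48 h compound exposure, 37C/5% CO2; 500 cells/well; MIPE 4.0 approved/investigational drugs pinned in; DMSO = 100%, media only = 0% viability.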

Test [2] can be described thus: Quantitative High-Throughput drug screen in 47 multiple myeloma cell lines against the NCATS MIPE library collection: JIM3_ECACC cell viability assay (AID 1918963; also: nearly all actives have a fitted effect of over 35% in size; also: potency is read from the fitted curve at half-maximal effect). In outline: as §1
A short description of test [3]: Quantitative High-Throughput drug screen in 47 multiple myeloma cell lines against the NCATS MIPE library collection: JJN3_DSMZ cell viability assay (AID 1918966; also: nearly all actives have a fitted effect of over 50% in size; also: potency is read from the fitted curve at half-maximal effect). In outline: (§2)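 Myeloma cells (500 per well) were exposed to MIPE 4.0 compounds by pin transfer and incubated 48 hours at 37C, 5% CO2. Viability was read as ATP by CellTiter-Glo luminescence, normalised to DMSO (100%) and media-only (0%) wells.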

Test [4] is described as follows: Quantitative High-Throughput drug screen in 47 multiple myeloma cell lines against the NCATS MIPE library collection: H1112_PLB cell viability assay (AID 1918967; also: nearly all actives have a fitted effect of over 30% in size; also: potency is read from the fitted curve at half-maximal effect). The method, boiled down:
as §2

Test [5] in a line: Quantitative High-Throughput drug screen in 47 multiple myeloma cell lines against the NCATS MIPE library collection: KMS12BM_JCRB cell viability assay (AID 1918971). Also: nearly all actives have a fitted effect of over 35% in size. Also: potency is read from the fitted curve at half-maximal effect. The method, boiled down:
(§3)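 Approved and investigational drugs from MIPE 4.0 were added by pin tool to 500 cells per well. After 48 hours at 37C, ATP-based CellTiter-Glo luminescence indicated remaining viability.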

Test [6] in a line: Quantitative High-Throughput drug screen in 47 multiple myeloma cell lines against the NCATS MIPE library collection: KMS12PE_JCRB cell viability assay (AID 1918972). Also: nearly all actives have a fitted effect of over 30% in size. Also: potency is read from the fitted curve at half-maximal effect. The method, boiled down:
as §2

Test [7] in a line: Quantitative High-Throughput drug screen in 47 multiple myeloma cell lines against the NCATS MIPE library collection: MOLP8_DSMZ cell viability assay (AID 1918977). Also: nearly all actives have a fitted effect of over 45% in size. Also: potency is read from the fitted curve at half-maximal effect. The method, boiled down:
(§4)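 Myeloma cells (500/well) treated with MIPE 4.0 compounds for 48 h at 37 °C, 5% CO2. Viability read as ATP via CellTiter-Glo luminescence after 5 min at RT; DMSO-only wells = 100%, media-only = 0% viability.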

The nature of test [8]: Quantitative High-Throughput drug screen in 47 multiple myeloma cell lines against the NCATS MIPE library collection: NCIH929_DSMZ cell viability assay (AID 1918978). Also: nearly all actives have a fitted effect of over 35% in size. Also: potency is read from the fitted curve at half-maximal effect. The method, boiled down: as §4
A short description of test [9]: Quantitative High-Throughput drug screen in 47 multiple myeloma cell lines against the NCATS MIPE library collection: OCIMY1_PLB cell viability assay (AID 1918979). Also: nearly all actives have a fitted effect of over 35% in size. Also: potency is read from the fitted curve at half-maximal effect. The method, boiled down: as §4
Test [10] is described as follows: Quantitative High-Throughput drug screen in 47 multiple myeloma cell lines against the NCATS MIPE library collection: INA6_PLB cell viability assay (AID 1918965; also: nearly all actives have a fitted effect of over 55% in size; also: potency is read from the fitted curve at half-maximal effect). In outline: as §2
Test [11] is described as follows: Quantitative High-Throughput drug screen in 47 multiple myeloma cell lines against the NCATS MIPE library collection: Karpas25_ECACC cell viability assay (AID 1918968). The method, boiled down:
as §2

Test [12] in a line: Quantitative High-Throughput drug screen in 47 multiple myeloma cell lines against the NCATS MIPE library collection: KMS20_JCRB cell viability assay (AID 1918973). Also: nearly all actives have a fitted effect of over 45% in size. Also: potency is read from the fitted curve at half-maximal effect. The method, boiled down:
as §2

Test [13] in a line: Quantitative High-Throughput drug screen in 47 multiple myeloma cell lines against the NCATS MIPE library collection: KMS26_JCRB cell viability assay (AID 1918975). Also: nearly all actives have a fitted effect of over 45% in size. Also: potency is read from the fitted curve at half-maximal effect. The method, boiled down:
as §3

Test [14] is described as follows: Quantitative High-Throughput drug screen in 47 multiple myeloma cell lines against the NCATS MIPE library collection: KMS21BM_JCRB cell viability assay (AID 1918974). Also: potency is read from the fitted curve at half-maximal effect. The following applies: ATP luminescence, 48 h; viability: at 45.8 µM (top of the series). The method, boiled down:
as §2

Test [15] can be described thus: Quantitative High-Throughput drug screen in 47 multiple myeloma cell lines against the NCATS MIPE library collection: KMM1_JCRB cell viability assay (AID 1918960). Also: potency is read from the fitted curve at half-maximal effect; nearly all actives have a fitted effect of over 30% in size. In outline: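 Luminescence from CellTiter-Glo, taken after 5 min at room temperature, reports cellular ATP as viability. Cells (500 per well) had been treated 48 h at 37 °C with MIPE 4.0 compounds, scaled between DMSO and medium-only controls.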

A short description of test [16]: Quantitative High-Throughput drug screen in 47 multiple myeloma cell lines against the NCATS MIPE library collection: KMS27_JCRB cell viability assay (AID 1918970). Also: nearly all actives have a fitted effect of over 30% in size. Also: potency is read from the fitted curve at half-maximal effect. To be noted: KMS27 myeloma cells, CellTiter-Glo ATP viability, 48 h; viability (% of DMSO): at 45.8 µM (top of the series). In outline: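 ATP-based viability (CellTiter-Glo luminescence) is measured in cells treated 48 h with approved and investigational drugs at 37 °C. Controls are DMSO-only wells for full viability and media-only wells for none.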
Background: ATP-based viability assays read luminescence as a measure of living cells.

Test [17] is described as follows: Quantitative High-Throughput drug screen in 47 multiple myeloma cell lines against the NCATS MIPE library collection: MMM1_PLB cell viability assay (AID 1918976). Also: nearly all actives have a fitted effect of over 35% in size. Also: potency is read from the fitted curve at half-maximal effect. The method, boiled down:
as §4

Test [18] is described as follows: Quantitative High-Throughput drug screen in 47 multiple myeloma cell lines against the NCATS MIPE library collection: JIM1_ECACC cell viability assay (AID 1918964; also: potency is read from the fitted curve at half-maximal effect). In outline: as §2
Test [19] is described as follows: Quantitative High-Throughput drug screen in 47 multiple myeloma cell lines against the NCATS MIPE library collection: Karpas417_ECACC cell viability assay (AID 1918961). The following applies: Karpas417 myeloma viability, CellTiter-Glo ATP luminescence, 48 h; viability (% of DMSO): at 45.8 µM (top of the series). The method, boiled down:
as §2

Inconclusive results are not listed. Active and inactive are the calls of the source. Calls follow the shape of the dose curve; as a rule, active = well fitted curve in the direction sought with a large enough effect; inconclusive = small, poorly fitted or top-dose-only effect, or another doubt; inactive = no such curve, though single readings can be large; an effect the other way counts as inactive or inconclusive.

As to `O=C(C=CC=Cc1ccc2c(c1)OCO2)N1CCCCC1`, the Potency result in [1], in [2], in test [3], in [4], in test [5] and in test [7] was “inactive” each time. Also, the Potency entry in [8] and in test [9] was “inactive” each time. In test [6], the Potency is 16600 nM (active).

For `COc1ccc(S(=O)(=O)Nc2cccnc2Nc2ccc(O)cc2)cc1`, the Potency in [2] is 52.6 nM (active); in test [10], 83.3 nM (active); in [3], 1320 nM (active); in test [4] it was 105 nM (active); in test [11] it was 235 nM (active); in test [5] it was 74.3 nM (active). Besides, the Potency in [12] was 83.3 nM (active); in test [13], 2640 nM (active); in [7] it was 1180 nM (active); in test [8], 1180 nM (active).

In the case of `COc1cc(C(C)C)c(Oc2cnc(NC(CO)CO)nc2N)cc1I`, the Potency result in test [1], in test [2], in [10], in [4], in test [5] and in [7] was “inactive” throughout. Also, the Potency entry in test [8] and in test [9] was “inactive” in each case. In addition, the Potency is 18700 nM (active) in test [11], 662 nM (active) in test [14] and 2640 nM (active) in test [13].

Consider `CS(=O)(=O)N1CCc2c(-c3cnc(N)nc3)nc(N3CCOCC3)nc21`, for which the Potency in test [15] was 66.2 nM (active); in test [10], 1480 nM (active); in [3] it was 590 nM (active); in test [11], 105 nM (active); in test [16] it was 23.5 nM (active); in [5] it was 935 nM (active). Moreover, the Potency in test [13] was 132 nM (active); in test [17], 148 nM (active); in test [8] it was 20.9 nM (active).

For the compound `CC(=CC(=O)Nc1ccccc1C(=O)O)c1ccc2ccccc2c1`, the Potency in test [18] is 590 nM (active); in test [11], 20900 nM (active); in test [6], 23500 nM (active); in test [8], 7430 nM (active).

In the case of `C[C@@H](NCc1cc2ccccc2[nH]1)c1cccc2ccccc12`, the Potency result in [19], in test [2], in test [3], in [5], in [12] and in test [7] was “inactive” each time. Also, in [8], the Potency entry is “inactive”. Besides, in test [10], the Potency is 4690 nM (active).

As for `Cc1nc(NC(=O)N2CCC[C@@H]2C(N)=O)sc1-c1ccnc(C(C)(C)C(F)(F)F)c1`, the Potency in test [11] is 5260 nM (active); in [5], 10500 nM (active); in test [12] it was 1480 nM (active); in test [13], 4180 nM (active); in [8], 148 nM (active); in test [9] it was 93.5 nM (active). The Potency result in [16] was “inactive”.

Take `O=C(O)c1ccc(Nc2ncc3c(n2)-c2ccc(Cl)cc2C(c2c(F)cccc2F)=NC3)cc1`: the Potency entry in test [19], in [16], in test [17] and in [9] was “inactive” throughout. In addition, the Potency in test [2] was 4690 nM (active); in test [10], 1870 nM (active); in [3], 3720 nM (active); in test [4] it was 16600 nM (active); in [11], 14800 nM (active); in [5], 296 nM (active). Further, the Potency in test [12] was 14800 nM (active); in [8], 4180 nM (active).

As for `CC[C@@]1([C@@H]2O[C@@H]([C@H]3O[C@@](O)(CO)[C@H](C)C[C@H]3C)C[C@H]2C)CC[C@H]([C@]2(C)CC[C@]3(C[C@H](O)[C@@H](C)[C@@H]([C@@H](C)[C@@H](OC)[C@H](C)C(=O)O)O3)O2)O1`, the Potency in test [1] was 512 nM (active); in test [2], 229 nM (active); in test [18] it was 64.5 nM (active); in [10] it was 257 nM (active); in [3] it was 257 nM (active); in test [11], 3230 nM (active). Moreover, the Potency in [6] is 91.1 nM (active); in [12], 51.2 nM (active); in test [13], 182 nM (active); in test [17], 575 nM (active); in test [7], 204 nM (active); in test [8], 288 nM (active).

Consider `CCCCCCCN(CC)CCCC(O)c1ccc(NS(C)(=O)=O)cc1` (configuration not stated), for which the Potency in test [15] and in test [16] was 20900 nM (active) in each case. Moreover, the Potency result in test [3] and in test [5] was “inactive” in each case.

As for `COc1ccc(C[C@@H](C)[C@@H](C)Cc2ccc(OC)c(OC)c2)cc1OC`, the Potency in test [1] was 148 nM (active); in test [2] it was 418 nM (active); in test [10], 662 nM (active); in test [3], 833 nM (active); in [4], 296 nM (active); in test [11], 662 nM (active). The Potency was 166 nM (active) in test [16]; 372 nM (active) in test [6]; 2350 nM (active) in [12]; 590 nM (active) in test [13]; 2960 nM (active) in [7]; 1870 nM (active) in test [8].

In the case of `CC1(C)O[C@@H]2C[C@H]3[C@@H]4CCC5=CC(=O)C=C[C@]5(C)[C@@H]4[C@@H](O)C[C@]3(C)[C@]2(C(=O)CO)O1`, the Potency result in test [2], in test [4], in test [5], in test [6], in test [13] and in test [9] was “inactive” each time. The Potency was 148 nM (active) in test [11], 6620 nM (active) in test [12] and 16600 nM (active) in [8].

The values are drawn from PubChem BioAssay (NCATS).
